The assay deals with primary human hepatic stellate cells (donor 1). As to the kind of experiment: scaled lipid accumulation score (0 = DMSO-like, 1 = nortriptyline-like); higher = stronger HSC inactivation (lipid re-accumulation), active = hit call of the paper. The conditions noted are these: 48 h.
Setting [1] is: library stock concentration: 1 mM.
Where [2] appears, read: library stock concentration: 10 mM.
Where [3] appears, read: library stock concentration: 3.33 mM.
Setting [4] is: library stock concentration: 400 uM.
[5] abbreviates: library stock concentration: 2 mM.

Where “and” joins values, the source holds several entries; their conditions need not be identical. Identical values can stand only once. Counter-ions that a name gives are not always drawn. The whole screen tested about 5,800 compounds, of which about 620 (11%) showed activity. The full list was thinned out, with actives kept by preference. Unmarked numbers belong to inactive results.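 How the source made its calls: active = score above a cut-off or among the top three wells of a plate; in these data no inactive exceeds 0.85.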

As to `CCCCC[C@H](O)/C=C/[C@@H]1[C@@H](C/C=C/CCCC(=O)O)[C@H](O)C[C@H]1O` [5-trans Prostaglandin F2.beta.], the “scaled lipid accumulation score” value under setting [1] was at most 0. On the same count and under the same terms, with `O=C1OC(O)C(c2cc3ccccc3s2)=C1Br` (stereo unspecified) the figure was 0.04; with `O=C1O/C(=C/Br)CC[C@H]1c1cccc2ccccc12` [(S)-Bromoenol lactone], 0.103. For the compound `COc1cc(C(=O)OCCCN2CCCN(CCCOC(=O)c3cc(OC)c(OC)c(OC)c3)CC2)cc(OC)c1OC.Cl.Cl` [Dilazep dihydrochloride], the “scaled lipid accumulation score” value under setting [2] was 1.06 (active). The same measure, in the same setting: under `COc1cc(N)c(Cl)cc1C(=O)OCCCN1CCCCC1` stands 0.126.

For the compound `COc1cc(OC)c(C(=O)CCCN2CCCC2)c(OC)c1`, under setting [2], the “scaled lipid accumulation score” value was at most 0. As for `COc1cc(C(=O)NCCCCCC(=O)O)cc(OC)c1OC` [Capobenic acid], the “scaled lipid accumulation score” value (library stock concentration: 6.1 mM) is at most 0. As to `COc1cc(N)c(Cl)cc1C(=O)OCCN1CCCCC1`, the “scaled lipid accumulation score” value under setting [2] was at most -0.007.

Turning to `COc1cc(C(=O)OCCCN2CCCN(CCCOC(=O)c3cc(OC)c(OC)c(OC)c3)CC2)cc(OC)c1OC.Cl.Cl`, the “scaled lipid accumulation score” value under setting [2] is 0.84 (active). As to `COc1cc(C(=O)OCCCN2CCCN(CCCOC(=O)c3cc(OC)c(OC)c(OC)c3)CC2)cc(OC)c1OC` [Dilazep dihydrochloride], the “scaled lipid accumulation score” value was 0.164. `COc1cc(C(=O)N2CCOCC2)cc(OC)c1OC` [Trimetozine]: the “scaled lipid accumulation score” value (library stock concentration: 7.1 mM) was at most 0. As for `COc1cc(OC)c(C(=O)CCCN2CCCC2)c(OC)c1` [Buflomedil hydrochloride], the “scaled lipid accumulation score” value was 0.025. As to `COc1cc(C(=O)OCCC[NH+]2CCC[NH+](CCCOC(=O)c3cc(OC)c(OC)c(OC)c3)CC2)cc(OC)c1OC.[Cl-].[Cl-]` [Dilazep hydrochloride], the “scaled lipid accumulation score” value under setting [2] is 0.951 (active).

As for `COc1cc(OC)c(C(=O)CCCN2CCCC2)c(OC)c1` [Buflomedil HCl], the “scaled lipid accumulation score” value by setting is: under setting [3], at most 0; under setting [2], at most 0.

As to `CC1(C)CCCC2(C)C1CCC1(C)OC(=O)CC12` (stereo unspecified) [Sclareolide], the “scaled lipid accumulation score” value is, setting by setting: under setting [3], at most 0; under setting [2], 0.09. Regarding `NC(=O)c1ccc(N(C(N)=O)c2c(F)cccc2F)nc1-c1ccc(F)cc1F`, the “scaled lipid accumulation score” value is at most -0.001 (library stock concentration: 80 uM); ≤ -0.001 and ≤ -0.005 under setting [4]; ≤ -0.001 and 0.083 under setting [5]; at most 0 under setting [3]; ≤ 0 and 0.012 and ≤ -0.005 under setting [2]. `CCCCC[C@H](O)/C=C/[C@H]1[C@H](O)CC(=O)[C@@H]1C/C=C\CCCC(=O)NC(CO)CO` [Prostaglandin E2 serinol amide]: the “scaled lipid accumulation score” value under setting [1] was at most 0. `CCN[C@@H]1C[C@H](N)[C@@H](O[C@H]2OC(CN)=CC[C@H]2N)[C@H](O)[C@H]1O[C@H]1OC[C@](C)(O)[C@H](NC)[C@H]1O` [Netilmicin sulfate]: for the setting “library stock concentration: 3 mM”, the “scaled lipid accumulation score” value was at most 0.

In the case of `CC1=C(/C=C/C(C)=C\C=C\C(C)=C\C(=O)O)C(C)(C)CCC1` [9-cis Retinoic acid], the “scaled lipid accumulation score” value under setting [1] is at most -0.021.

In the case of `NC1C=CC=C(C(=O)O)C1` (stereo unspecified) [Gabaculine hydrochloride], the “scaled lipid accumulation score” value under setting [2] was at most 0. With `CCCCC[C@H](O)/C=C/C1=C(CCCCCCC(=O)O)C(=O)CC1` [Prostaglandin B1], under setting [1], the “scaled lipid accumulation score” value is ≤ 0 and ≤ -0.021. As for `O=C(NC[C@H]1CN(c2ccc(N3CCOCC3=O)cc2)C(=O)O1)c1ccc(Cl)s1` [Rivaroxaban], the “scaled lipid accumulation score” value reads like this: under setting [3], at most 0; under setting [2], at most 0.

With `Cc1ccccc1N=Nc1ccc(NC(=O)c2ccnn2C)c(C)c1`, under setting [2], the “scaled lipid accumulation score” value was at most -0.006. Consider `Cc1[nH]c(/C=C2\C(=O)Nc3ccccc32)c(C)c1CCC(=O)O`, for which the “scaled lipid accumulation score” value under setting [2] was 0.019. On to `CCN(CC)CCNC(=O)c1c(C)[nH]c(/C=C2\C(=O)Nc3ccc(F)cc32)c1C.O=C(O)C[C@H](O)C(=O)O` [Sunitinib malate], for which, under setting [5], the “scaled lipid accumulation score” value was 0.997 (active). Consider `CCOC(=O)c1c(C)[nH]c(/C=C2\C(=O)Nc3ccccc32)c1C` [VEGF Receptor 2 Kinase Inhibitor I], for which, under setting [3], the “scaled lipid accumulation score” value is at most 0. For `CCN(CC)CCNC(=O)c1c(C)[nH]c(/C=C2\C(=O)Nc3ccc(F)cc32)c1C`, the “scaled lipid accumulation score” value is 0.189 under setting [4] and 0.43 under setting [2].

Turning to `Cc1[nH]c(/C=C2\C(=O)Nc3ccccc32)c(C)c1CCC(=O)O` [SU-6668 (TSU-68, Orantinib) (10 mM)], the “scaled lipid accumulation score” value under setting [2] is 0.012. On to `CCN(CC)CCNC(=O)c1c(C)[nH]c(/C=C2\C(=O)Nc3ccc(Cl)cc32)c1C`, for which the “scaled lipid accumulation score” value under setting [3] is 0.556. `Cc1[nH]c(/C=C2\C(=O)Nc3ccccc32)c(C)c1CCC(=O)O` [SU-6668 (TSU-68, Orantinib) (0.4 mM)]: the “scaled lipid accumulation score” value under setting [4] is 0.175.

For `Cc1[nH]c(/C=C2\C(=O)Nc3ccccc32)c(C)c1CCC(=O)O` [TSU-68 (SU6668, Orantinib)], the “scaled lipid accumulation score” value by setting is: under setting [3], at most 0; under setting [2], at most 0. Consider `Cc1[nH]c(/C=C2\C(=O)Nc3ccccc32)c(C)c1CCC(=O)O` [SU-6668 (TSU-68, Orantinib) (2 mM)], for which the “scaled lipid accumulation score” value under setting [5] is 0.047.
